The supplement of paper PMC4022240
± gives the standard deviation.

T1: HaloTag-ATRX ADD domain (163-292)
T1 chain: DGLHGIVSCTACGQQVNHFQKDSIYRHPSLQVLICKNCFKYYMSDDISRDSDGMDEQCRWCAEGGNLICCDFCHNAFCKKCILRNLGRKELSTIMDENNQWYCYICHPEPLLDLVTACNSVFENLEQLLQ


Target: T1, HaloTag-ATRX ADD domain (163-292)
Experiment: peptide microarray binding signal (635 nm), min-max normalized on array (fraction of array maximum); higher = stronger binding
Conditions: peptide region: Unmod H1 variant; binder concentration: 50 nM
Method in brief: (§1)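 An Axon GenePix 4000B scanned the arrays at 635 nm for signal and at 532 nm to catch misprints. Those arrays held histone 13-mer peptide–cellulose conjugates printed in triplicate on nitrocellulose with a Cy3 tracer, blocked overnight at 4°C and probed for 1 h at 4°C with biotin-labelled HaloTag reader fusions (10 nM to 1 μM) plus streptavidin-Alexa Fluor 647 or with rabbit histone antibodies (1:10,000 to 1:2,000) plus anti-rabbit Alexa 647. Each binding signal is a triplicate-spot mean intensity, scaled min-max within its library.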

Binder | peptide microarray binding signal
GAAKRKASGPPVS [Unmod H1 variant G A A K R K A S G P P V S] | 0.0168 ± 0.00018
KAKKAGAAKAKKP [Unmod H1 variant K A K K A G A A K A K K P] | 0.01282 ± 3.1e-05
ASGSFKLNKKAAS [Unmod H1 variant A S G S F K L N K K A A S] | 0.0207 ± 0.0013
GVSLAALKKALAA [Unmod H1 variant G V S L A A L K K A L A A] | 0.0641 ± 0.057
ALAAAGYDVEKNN [Unmod H1 variant A L A A A G Y D V E K N N] | 0.021 ± 0.00023

Same assay, conditions: peptide region: Unmod H1 variant; binder concentration: 500 nM

Binder | peptide microarray binding signal
GAAKRKASGPPVS [Unmod H1 variant G A A K R K A S G P P V S] | 0.00757 ± 0.00056
KAKKAGAAKAKKP [Unmod H1 variant K A K K A G A A K A K K P] | 0.0114 ± 0.00065
ASGSFKLNKKAAS [Unmod H1 variant A S G S F K L N K K A A S] | 0.00791 ± 0.00049
GVSLAALKKALAA [Unmod H1 variant G V S L A A L K K A L A A] | 0.0257 ± 0.0036
ALAAAGYDVEKNN [Unmod H1 variant A L A A A G Y D V E K N N] | 0.0215 ± 0.001

Target: HaloTag-ING2 PHD (mouse Ing2 200-280)
Experiment: as above
Conditions: peptide region: Unmod H1 variant; binder concentration: 10 nM
Method in brief: as §1

Binder | peptide microarray binding signal
GAAKRKASGPPVS [Unmod H1 variant G A A K R K A S G P P V S] | 0.00245 ± 5e-05
KAKKAGAAKAKKP [Unmod H1 variant K A K K A G A A K A K K P] | 0.00424 ± 5.8e-05
ASGSFKLNKKAAS [Unmod H1 variant A S G S F K L N K K A A S] | 0.00233 ± 5.8e-05
GVSLAALKKALAA [Unmod H1 variant G V S L A A L K K A L A A] | 0.00621 ± 0.00023
ALAAAGYDVEKNN [Unmod H1 variant A L A A A G Y D V E K N N] | 0.00991 ± 0.00043

Same assay, conditions: peptide region: Unmod H1 variant; binder concentration: 100 nM

Binder | peptide microarray binding signal
GAAKRKASGPPVS [Unmod H1 variant G A A K R K A S G P P V S] | 0.00822 ± 0.00024
KAKKAGAAKAKKP [Unmod H1 variant K A K K A G A A K A K K P] | 0.00935 ± 0.00021
ASGSFKLNKKAAS [Unmod H1 variant A S G S F K L N K K A A S] | 0.00425 ± 7.2e-05
GVSLAALKKALAA [Unmod H1 variant G V S L A A L K K A L A A] | 0.0162 ± 0.0004
ALAAAGYDVEKNN [Unmod H1 variant A L A A A G Y D V E K N N] | 0.0252 ± 0.0029

Target: anti-H3K4me3 antibody ab8580
Experiment: as above
Conditions: peptide region: Unmod H1 variant; binder concentration: 1:2,000 dilution
Method in brief: as §1

Binder | peptide microarray binding signal
GAAKRKASGPPVS [Unmod H1 variant G A A K R K A S G P P V S] | 0.000793 ± 1.2e-05
KAKKAGAAKAKKP [Unmod H1 variant K A K K A G A A K A K K P] | 0.000906 ± 2.4e-05
ASGSFKLNKKAAS [Unmod H1 variant A S G S F K L N K K A A S] | 0.00132 ± 0.0003
GVSLAALKKALAA [Unmod H1 variant G V S L A A L K K A L A A] | 0.00157 ± 0.00018
ALAAAGYDVEKNN [Unmod H1 variant A L A A A G Y D V E K N N] | 0.0067 ± 0.0027

Same assay, conditions: peptide region: Unmod H1 variant; binder concentration: 1:10,000 dilution

Binder | peptide microarray binding signal
GAAKRKASGPPVS [Unmod H1 variant G A A K R K A S G P P V S] | 0.000799 ± 8.3e-06
KAKKAGAAKAKKP [Unmod H1 variant K A K K A G A A K A K K P] | 0.00148 ± 2.9e-05
ASGSFKLNKKAAS [Unmod H1 variant A S G S F K L N K K A A S] | 0.000913 ± 1.6e-05
GVSLAALKKALAA [Unmod H1 variant G V S L A A L K K A L A A] | 0.00262
ALAAAGYDVEKNN [Unmod H1 variant A L A A A G Y D V E K N N] | 0.00702 ± 0.00034

Target: anti-H3K9me3 antibody ab8898
Experiment: as above
Conditions: peptide region: Unmod H1 variant; binder concentration: 1:2,000 dilution
Method in brief: as §1

Binder | peptide microarray binding signal
GAAKRKASGPPVS [Unmod H1 variant G A A K R K A S G P P V S] | 0.000211 ± 4.5e-06
KAKKAGAAKAKKP [Unmod H1 variant K A K K A G A A K A K K P] | 0.000423 ± 8.2e-06
ASGSFKLNKKAAS [Unmod H1 variant A S G S F K L N K K A A S] | 0.000257 ± 2.7e-06
GVSLAALKKALAA [Unmod H1 variant G V S L A A L K K A L A A] | 0.00131 ± 4.4e-05
ALAAAGYDVEKNN [Unmod H1 variant A L A A A G Y D V E K N N] | 0.00281 ± 0.0003

Same assay, conditions: peptide region: Unmod H1 variant; binder concentration: 1:10,000 dilution

Binder | peptide microarray binding signal
GAAKRKASGPPVS [Unmod H1 variant G A A K R K A S G P P V S] | 0.000634
KAKKAGAAKAKKP [Unmod H1 variant K A K K A G A A K A K K P] | 0.00075 ± 7.9e-06
ASGSFKLNKKAAS [Unmod H1 variant A S G S F K L N K K A A S] | 0.00075 ± 1.6e-05
GVSLAALKKALAA [Unmod H1 variant G V S L A A L K K A L A A] | 0.00161 ± 3.1e-05
ALAAAGYDVEKNN [Unmod H1 variant A L A A A G Y D V E K N N] | 0.00357 ± 0.00017
